Assay outcomes (PubChem BioAssay)
Hits are enriched below; roughly 3.4% of the tested compounds scored in any of these assays.
Gli-Sufu antag = Gli-Sufu pathway antagonists, primary screen, luciferase luminescence, Sufu-KO-LIGHT cells, uHTS | Sufu-KO-LIGHT fibroblasts, Gli luciferase reporter luminescence | actives 0.74% (n = 340,000) | inhibition, % at 5 µM;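 active means inhibition above about 55%, limit read from the data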
GalR3 antagonist = GalR3 antagonists in HEK293 cells, primary screen, cell-based, fluorescence readout; AID 651719, 2012; Galanin receptor type 3 (Homo sapiens), O60755; inhibition, % at 3 µM; HEK293 GalR3-CNG cAMP membrane potential fluorescence; galR3 body fused to GalR1 C-terminus; actives 0.44% (n = 360,000);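 active means inhibition above the screen-wide average plus 3 SD, cut at about 13% in these data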;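 further: forskolin and galanin both at EC90 stimulate the cells; cAMP rise reported by CNG channel membrane potential dye signal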
SMARCA2 act = SMARCA2 (BRM) function activators, primary screen, cell-based, luminescence, high throughput; MG213 cells, MMTV-luciferase reporter, dexamethasone, overnight; activation, % at 9.1 µM; actives 1% (n = 370,000); AID 652017, 2013; in the data active means activation above about 7.8%
GAA850 FXN act = FXN promoter activators, primary screen, cell-based, luciferase luminescence, HEK293 lucGAA850; activation, % at 6 µM; HEK293 lucGAA850 FXN promoter luciferase reporter, 24 h; percent of 10 µM SAHA response; actives 0.56% (n = 360,000);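 active means activation above the average of all compounds screened plus 3 SD, cutoff fixed separately per campaign, cut at about 7.5% in these data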
H9c2 protect = cardioprotection against H2O2-induced cell death, primary screen, uHTS, H9c2 cells, ATPLite luminescence; actives 0.63% (n = 360,000); protection from H2O2 cell death, % at 20 µM; H9c2 cardiomyocytes, H2O2 injury protection, 2 h;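 active means compounds giving at least 50% protection of heart cells from peroxide-induced death in the single-dose screen, raw or plate-pattern-corrected value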
NR2F2 inh = NR2F2 transcriptional activity inhibitors, primary screen, cell-based, luciferase reporter, HEK293T, luminescence; COUP transcription factor 2 (Homo sapiens), P24468; HEK293T NGFI-A luciferase reporter; inhibition, % at 8.6 µM; actives 0.7% (n = 370,000);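 active means inhibition above a per-plate cutoff, mean inhibition of test wells between control levels plus 3 SD, cut at about 38% in these data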;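 further: cells cotransfected with COUP-TFII expression vector driving the NGFI-A reporter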
Target sequence (P24468 whole entry, looked up): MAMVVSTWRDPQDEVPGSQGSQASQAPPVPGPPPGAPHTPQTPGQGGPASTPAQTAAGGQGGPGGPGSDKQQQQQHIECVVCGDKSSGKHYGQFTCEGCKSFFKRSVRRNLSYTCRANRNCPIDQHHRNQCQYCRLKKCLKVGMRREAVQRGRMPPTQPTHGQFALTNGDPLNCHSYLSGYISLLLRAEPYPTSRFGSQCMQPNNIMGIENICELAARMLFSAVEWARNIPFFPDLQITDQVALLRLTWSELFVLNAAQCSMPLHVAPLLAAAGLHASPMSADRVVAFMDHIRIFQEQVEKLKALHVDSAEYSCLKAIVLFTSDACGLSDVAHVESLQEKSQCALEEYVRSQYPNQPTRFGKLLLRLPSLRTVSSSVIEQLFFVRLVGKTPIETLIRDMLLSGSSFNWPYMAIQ
GalR3 antag conf = GalR3 antagonist hit confirmation, cell-based, fluorescence, triplicate; inhibition, % at 3 µM; AID 652245, 2013; HEK293 GalR3 CNG cAMP biosensor, membrane potential fluorescence; galR3 fused to GalR1 carboxy tail; challenged with forskolin and galanin at EC90; shares compounds with GalR3 antagonist; actives 59% (n = 1,600);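 active means inhibition above the primary screen's cutoff, the mean inhibition of all screened compounds plus 3 SD, cut at about 13% in these data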
CNG parental = nonspecific cAMP agonists in parental HEK-CNG cells, counter-screen for GalR3 antagonist project, cell-based, fluorescence, high throughput | shares compounds with GalR3 antagonist | HEK293-CNG parental cells, cAMP membrane potential fluorescence; normalised: DMSO wells 0%, forskolin wells 100% | activation, % at 3 µM | actives 10% (n = 1,600) | AID 652268, 2013; in the data active means activation above about 1.3%
Hits are given with their value; n = inactive; x = no result shown; ! = a repeat was not active.

SMILES	Gli-Sufu antag	GalR3 antagonist	SMARCA2 act	GAA850 FXN act	H9c2 protect	NR2F2 inh	GalR3 antag conf	CNG parental
O=[N+]([O-])c1c(Nc2ccc(O)cc2)cc(Cl)c2nonc12	n	57.8	n	n	n	n	51.1	n
CCOc1ccc(S(=O)(=O)n2cnc3ccccc32)cc1	n	n	n	n	n	n	x	x
O=c1c2ccccc2oc2ccc(NCCCN3CCOCC3)cc12	n	n	n	n	n	n	x	x
Cc1cc(C(=O)CSc2nnnn2C)c(C)n1-c1ccc2c(c1)OCCO2	n	n	n	n	n	n	x	x
CCOC(=O)N1CCC(=NNC(=O)c2ccc(O)cc2)CC1	n	n	n	n	n	n	x	x
c1ccc(-c2ccc(C3=Nn4c(nnc4-c4cccs4)SC3)cc2)cc1	n	16	n	n	n	n	46	1.8
Cc1ccc(CN2C(=O)CCC2C(=O)NCCN2CCN(c3cccc(Cl)c3)CC2)cc1 (centres undefined)	n	n	n	n	n	n	x	x
Cc1cccc(NC(=O)C2CCCN(c3nnc(-n4cccc4)s3)C2)c1C (centres undefined)	x	x	n	x	x	n	x	x
CCCc1ccc(O)c(N=Cc2cc(Br)cc(OCC)c2O)c1	n	16	n	n	71	n	n	n
C/C(CCC1CC(C)(C)OC1=O)=N\NC(N)=S (centres undefined)	n	13.4	n	n	n	n	n	n
O=C(O)COn1c(-c2ccc(Cl)cc2)nc2ccc(Cl)cc21	n	30.2	n	n	n	n	13.8	n
COc1ccc(OC[C@@H](O)CNC(=O)c2cccc3c2C(=O)c2ccc(Cl)cc2S3(=O)=O)cc1	n	78.1	n	n	n	n	58.0	n
COc1ccc(NC(=O)c2ccc(CNc3c(NC4CCCCC4)c(=O)c3=O)cc2)c(OC)c1	n	14.0!	n	n	n	n	n	n
CC1(C)c2ccccc2C(=O)c2ccccc21	n	n	n	n	n	n	x	x
COC(=O)[C@]12CCCCC=C1N(CCc1ccc(OC)c(OC)c1)C(=O)[C@H](CC(=O)NCc1cccc3ccccc13)C2	x	n	n	x	x	n	x	x
CCOC(=O)CCN(c1ccccc1)S(=O)(=O)c1ccc(-c2ccc(=O)[nH]n2)s1	n	32.5	n	n	n	n	57.4	n
Cc1nn(-c2ccccc2)c(Cl)c1/C=C(\CC(=O)O)c1nc2ccccc2s1	n	13.0	n	n	n	n	n	n
CC(C)C[C@H]1CN(CCCC[C@@H]2CNC(=O)C(=O)N2CCc2ccccc2)C(=O)C(=O)N1CCC1CCCCC1	x	n	n	x	x	n	x	x
Cc1nn(C)c(Nc2ccc(Br)cc2)c1Br	n	49	n	n	n	n	86	n
COc1ccc(CCNC(=O)c2cccnc2SC)cc1	n	13	n	n	n	n	27	n
Cc1ccc(-c2csc(-c3c[nH]c4ccccc34)n2)c(C)c1	n	n	n	n	n	n	x	x
O=C(NC1CCCCC1)c1ccc(-n2cnnn2)cc1	n	n	n	n	n	n	x	x
COc1cc(C)ccc1OCC(=O)OCC(=O)NCC1CCCCC1	n	n	n	n	n	n	x	x
CC(C)n1cnc2c(N(C)c3cccc(Cl)c3)nc(N(CCO)CCO)nc21	n	x	n	n	n	n	n	n
N#CC1=C(N)Oc2n[nH]c(-c3ccccc3)c2C1c1cccc(OC(=O)N2CCOCC2)c1 (centres undefined)	n	28.2	n	n	n	n	n	n
SMILES	Gli-Sufu antag	GalR3 antagonist	SMARCA2 act	GAA850 FXN act	H9c2 protect	NR2F2 inh	GalR3 antag conf	CNG parental
Cc1noc(C(=O)Nc2ccc3c(c2)OCO3)c1Cl	n	n	n	n	n	n	x	x
CC1CC(=O)NN=C1c1ccc(N)c([N+](=O)[O-])c1 (centres undefined)	n	64	n	n	n	n	73	n
O=C(CSC1=NCCS1)N1CCN(c2ccc(Cl)cc2)CC1	n	45.3	n	n	n	n	45.8	n
COc1cc(OC)cc(-n2nnnc2SCC(=O)Nc2nc3c(s2)CCCC3)c1	n	n	n	n	n	n	x	x
CCc1ccc(C(=O)CSc2ncn[nH]2)cc1	n	54	n	n	n	n	22	n
Clc1ccc(-c2cnc3n2CCC3)cc1	n	n	n	n	n	n	x	x
O=C(Nc1ccc(F)cc1)OCc1cn(Cc2cccc(Cl)c2)nn1	x	x	n	x	x	n	x	x
NCCOc1ccc(C23CC4CC(CC(C4)C2)C3)cc1	n	27	n	n	n	n	28	14
c1ccc(-n2cnnc2SCc2cn3ccccc3n2)cc1	n	54.2	n	n	n	n	n	n
Cc1[nH]nc(SCC(=O)N2CCCCCC2)c1[N+](=O)[O-]	n	13.9	n	n	n	n	n	n
Cn1cc(C(=O)N2CCN(c3ccccc3)CC2)c(=O)c2cc(S(=O)(=O)N3CCOCC3)ccc21	n	n	n	n	n	n	x	x
Cc1nc2scc(-c3ccccc3)c2c(=O)n1N=C1C=CC(=O)C=C1	n	15.4	n	x	x	n	23.6	n
CCOC(=O)C1(C)CCCN1C(=O)c1ccc(N(C)C)cc1 (centres undefined)	x	n	n	n	n	n	x	x
O=C(O)CCCn1cc(NC(=O)c2c(F)cccc2F)cn1	n	15.4	n	n	n	n	n	n
COc1ccccc1CNc1nc(C)c(C(=O)N(C)C)s1	n	n	n	n	n	n	x	x
Cc1nonc1-c1csc(N)n1	n	n	n	n	n	n	x	x
CCOc1cccc(C2C(C(=O)c3ccco3)=C(O)C(=O)N2c2nnc(C)s2)c1 (centres undefined)	n	21.6	n	n	n	n	n	n
COc1ccc(-c2cnc3c(NC(C)=O)cc(-c4ccccc4OC)cn23)cc1OC	x	13.2	n	n	n	n	18.3	n
CC(C)CSc1nnc(N)s1	n	13.9	n	n	n	n	n	n
